Our source for the growth values is PubChem BioAssay (NCI).

About 83,000 compounds went through this panel and 20% of them were active in at least one assay; those are over-represented in the sample as a whole.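 Cell lines were cultured in 96-well plates, exposed to a single compound concentration, and assessed for percent growth 48 hours later.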 Unmarked numbers belong to inactive results. Active and inactive are the calls of the source. The calls were made as follows: active = growth percent below 10; inactive = the rest.

The experiment relates to MDA-MB-468 breast. Briefly: NCI-60 one-dose screen, 48 h (100 = growth as untreated, 0 = no growth, -100 = all killed). The following applies: 10 µM.
As for `O=C(/C=C/Nc1ccc(F)cc1F)c1ccc2c(c1)Nc1ccccc1S2`, the growth was 41.9%.

As for `C=C1CC[C@H](C(=C)C)[C@H]2C=C(C)C(=O)C3=C(C(=O)[C@@](C)(O)C3)[C@H]12`, the growth was -69.5% (active).

With `CN(CCO)c1oc(-c2ccccc2)nc1[P+](c1ccccc1)(c1ccccc1)c1ccccc1`, the growth is -55.9% (active).

`O=C(CNc1nc(-c2ccccc2)cs1)Nc1ccc([N+](=O)[O-])cc1Cl`: the growth is -30.3% (active).

As to `COc1ccc(CCN2C(=O)/C(=C/c3csc(C#N)n3)SC2=S)cc1OC`, the growth was -80.6% (active).

With `Cc1ccc([N+](=O)[O-])c(C(=O)Nc2ccc(-c3ccc4c(c3)NC(=O)/C4=C\c3ccc[nH]3)cc2)c1`, the growth was -28.9% (active).

Consider `COc1ccc(-c2nc(S(=O)(=O)c3ccccc3)c(S(C)(=O)=O)o2)cc1`, for which the growth is -88.1% (active).

For the molecule `Cc1ccc(-c2ccc(SCC(=O)Nc3ccc(Cl)c(C(F)(F)F)c3)nn2)cc1`, the growth was -31% (active).

Consider `Cc1ccn2c(C(=O)c3ccc(Br)cc3)cc(-c3cc(-c4ccc(N(C)C)cc4)c(C#N)c(N)n3)c2c1`, for which the growth was -15% (active).

With `O=c1[nH]c2ccccc2cc1CSc1ccc(Nc2nccc(-c3ccc(Cl)cc3)n2)cc1`, the growth was -67.5% (active).

For `CC1(C)CC[C@]2(C(=O)Nc3ccccc3)CC[C@]3(C)C(=CC[C@@H]4[C@@]5(C)CC[C@H](N)C(C)(C)[C@@H]5CC[C@]43C)[C@H]2C1`, the growth was 1.83% (active).

Take `Cc1ccc(NC(=O)NCn2c(=O)[nH]c3ccccc3c2=O)cc1`: the growth was 84.1%.

On to `COc1cc(/C=C/C(=O)c2cc(OC)c(OC)c(OC)c2)ccc1Oc1nc(Nc2ccc(F)cc2)nc(N(C)C)n1`, for which the growth was -39.6% (active).

On to `Cn1cc(/C=N/Nc2ccnc3cc(Cl)ccc23)c2ccccc21`, for which the growth is -83.5% (active).

With `N#Cc1ccc(-c2nn(-c3ccc(C(=O)O)cc3)cc2CNc2cc(Cl)cc(C(F)(F)F)c2)cc1`, the growth is -13.7% (active).

With `O=C1NC(=NC23CC4CC(CC(C4)C2)C3)N/C1=C\c1ccc2ncccc2n1`, the growth was -63% (active).

On to `COc1ccc(/C=C/C(=O)c2ccc(NC(=O)CN3C(=O)NC(C)(c4ccccc4)C3=O)cc2)cc1` (configuration not stated), for which the growth was 49.4%.

On to `O=C(c1ccc(Cl)cc1)C1[C@H](c2ccccc2Br)[C@@H](c2ccccc2)NC12C(=O)Nc1ccc(Cl)cc12` (some centres not stated), for which the growth is -40.2% (active).

In the case of `O=C1CCC(N2Cc3cc(NC(=O)COc4ccccc4)ccc3C2=O)C(=O)N1` (configuration not stated), the growth is -25.1% (active).

For the molecule `CC1(c2ccccc2)NC(=O)N(CC(=O)Nc2ccc(C(=O)/C=C/c3ccc(Cl)cc3)cc2)C1=O` (configuration not stated), the growth is -9.47% (active).

As for `C#CCNC(=O)CCC(=O)OC[C@]12CC[C@@H](C(=C)C)[C@@H]1C1CC[C@@H]3[C@@]4(C)CCCNC(C)(C)[C@@H]4CC[C@@]3(C)[C@]1(C)CC2` (some centres not stated), the growth was -94.9% (active).

Regarding `CCCn1c(=O)c2[nH]c(-c3ccc(OCc4nc5ccc(F)cc5[nH]4)cc3)nc2n(CCC)c1=O`, the growth was -12.7% (active).

As for `COC[C@@H](CC(C)C)N=C1NC(=O)/C(=C/c2ccc3ncsc3c2)N1`, the growth is -17.8% (active).

As to `COc1ccc(C=CC(=O)c2ccc(-n3c(C)nc4c(cnn4-c4ccccc4)c3=O)cc2)cc1`, the growth was 11.3%.

`O=C(c1ccc(Cl)cc1)C1[C@H](c2ccccc2Br)[C@@H](c2ccccc2)NC12C(=O)Nc1ccc(Br)cc12` (some centres not stated): the growth is -39.8% (active).

Turning to `O=C(Nc1cccc(C(F)(F)F)c1)c1cncc(C#Cc2cnc3ccc(N4CCOCC4)nn23)c1`, the growth was -64.7% (active).

For `N#Cc1c(-c2ccc(F)cc2)nc(SCc2ccc([N+](=O)[O-])cc2)nc1N1CCOCC1`, the growth is 50.6%.

As for `NS(=O)(=O)c1ccc(NC(=O)CSc2ccc(-c3ccc(Cl)cc3)nn2)c(Br)c1`, the growth is -3.52% (active).

Take `CC(=O)NCC1=C(C)C=C2C(=O)[C@](C)(O)C3(CC3)C(C)=C21`: the growth was -79.7% (active).

In the case of `CC(=O)Nc1nc(-c2ccc(N3CCN(C)CC3)c(NS(=O)(=O)c3cccc4c(N(C)C)cccc34)c2)cs1`, the growth is 58.2%.

For `O=C(CSc1nnc(-c2ccc3nc(-c4ccc(Cl)cc4)[nH]c3c2)o1)Nc1ccc(Br)cc1`, the growth was -4% (active).

As for `COc1cc2c3c(n(CCCNCCO)c(=O)c2cc1OC)-c1nc2c(cc1C3=O)OCO2`, the growth is -58.8% (active).

`Cc1ccc(NCC(=O)Nn2c(COc3ccccc3)nc3ccccc3c2=O)cc1`: the growth is 80.1%.

On to `O=C(c1ccccc1)n1ccc(-c2cc3cc(Br)ccc3oc2=O)n1`, for which the growth was -25.9% (active).

Regarding `Cc1ccc(CSc2nc(Cl)c(C#N)c(-c3ccc(F)cc3)n2)cc1`, the growth is 80.3%.

Turning to `COc1cc(/C=C/C(=O)c2ccc(F)cc2)ccc1Oc1nc(Nc2ccc(F)cc2)nc(N(C)C)n1`, the growth was 28%.

In the case of `COc1cc2oc(-c3cccc(C(=O)Nc4ccc(Cl)cc4)c3)cc(=O)c2c(OCCNC(=O)CNC(=O)OC(C)(C)C)c1OC`, the growth was 67.4%.
